Only some compounds are listed: those with a hit (about 6.2% of all), similar ones and a draw of the others.
FMDV antiviral – blocks foot and mouth disease virus; FMDV antiviral cell-based qHTS; Potency, µM (highest dose often 57.9 µM), usual class: inhibitors; actives 1.2% (n = 410,000); AID 1159524; calls by dose curve; tested in HEK293T cells; further: read-out not given here; nearly all actives have a fitted effect of over 45% in size
HCMV inh – human cytomegalovirus inhibition. activity change, negative = inhibition, % at 57.5 µM. actives 4.5% (n = 410,000). HFF cells, HCMV-luciferase reporter, 72 h; active compounds read low; in the data active means activity change below about -60%; inconclusive means no clear call, values can overlap the other calls; inactive means above about -39%
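Human foreskin fibroblasts infected with luciferase-reporter HCMV at MOI 1 PFU/cell, compounds at two doses. Luciferase measured 72 h post infection; normalized to buffer-only basal and Salinomycin (10uM) controls.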
Marburg entry inh – Marburg virus entry inhibition; actives 1.8% (n = 300,000); AID 540276; Marburg virus pseudotyped entry inhibition, cell reporter; Potency, µM (highest dose often 37.8 µM), hits mostly inhibitors; calls by dose curve; tested in HEK293 cells
Lassa entry inh – inhibitors of Lassa virus binding or cell entry. Lassa virus pseudotype entry inhibition, cell reporter. Potency, µM (top dose mostly 37.9 µM), usual class: inhibitors. actives 1.2% (n = 300,000). AID 540256; calls by dose curve; tested in HEK293 cells; further: nearly all actives have a fitted effect of over 50% in size
A number is an active result.

`N#C/C(=C(/O)COC(=O)CCCNC(=O)c1ccc(Cl)cc1)c1nc2ccccc2[nH]1` gave FMDV antiviral inconclusive, HCMV inh -93.4, Marburg entry inh inconclusive and Lassa entry inh inconclusive.
`O=C(CCS(=O)(=O)c1ccc(F)cc1)Nc1nc(-c2ccccn2)cs1` gave FMDV antiviral inconclusive and HCMV inh -106.
Screening COC(=O)c1cc(=O)n(Cc2ccc(OC)c(OC)c2)c(=Nc2ccc(F)cc2)s1 returned FMDV antiviral 12.6µM, HCMV inh inactive and Marburg entry inh inactive.
Screening Cc1ccc(C(=O)NNC(=O)CSc2n[nH]c(-c3cccnc3)n2)cc1 returned FMDV antiviral inactive, HCMV inh -103.5, Marburg entry inh inactive and Lassa entry inh inactive.
For CC(C)C[C@H]1C(=O)N2CCCC2[C@]2(O)O[C@](NC(=O)[C@@H]3C=C4c5cccc6[nH]c(Br)c(c56)C[C@H]4N(C)C3)(C(C)C)C(=O)N12 (stereo partly specified) the results were Marburg entry inh 10µM.
`O=C(NCCc1ccccc1)C1CCN(S(=O)(=O)N2CCOCC2)CC1` gave FMDV antiviral inactive and HCMV inh inactive.
Screening O=[N+]([O-])c1ccccc1N=NNc1ccccc1 returned FMDV antiviral inactive, HCMV inh inactive, Marburg entry inh inconclusive and Lassa entry inh inactive.
For CCN(c1ccccc1)S(=O)(=O)c1cccc(C(=O)NCC(c2ccco2)N2CCCC2)c1 (stereo unspecified) the results were FMDV antiviral inactive, HCMV inh inactive, Marburg entry inh inconclusive and Lassa entry inh inactive.
`N#C/C(=C\c1ccc(Sc2ccccc2)o1)c1nc2ccccc2[nH]1` gave FMDV antiviral inactive, HCMV inh inactive, Marburg entry inh inactive and Lassa entry inh inconclusive.
O=C(Nc1nc(-c2ccccn2)cs1)c1ccco1 was read as FMDV antiviral inactive, HCMV inh inactive, Marburg entry inh inconclusive and Lassa entry inh inconclusive.
Brc1ccc(/C=N/Nc2ccc3ccccc3n2)cc1 was read as FMDV antiviral inactive, HCMV inh inactive, Marburg entry inh inactive and Lassa entry inh inconclusive.
O=C(CN1C(=O)CCC1=O)Nc1nc(-c2ccc(Cl)s2)cs1 was read as FMDV antiviral inactive, HCMV inh inactive, Marburg entry inh inactive and Lassa entry inh inactive.
Cc1cc2c(cc1C)N(C(=O)CSC1=NCCS1)C(C)(C)c1ssc(=S)c1-2 was read as FMDV antiviral inconclusive, HCMV inh -72.0, Marburg entry inh inactive and Lassa entry inh inactive.
`NC(=O)c1cccnc1Oc1ccc(Cl)cc1Cl` gave FMDV antiviral inactive, HCMV inh inactive, Marburg entry inh inconclusive and Lassa entry inh inactive.
Screening O=c1[nH]c(=O)n(-c2cccc3ccccc23)c(O)c1C=NCc1ccc2c(c1)OCO2 returned FMDV antiviral inconclusive, HCMV inh -108.3, Marburg entry inh inactive and Lassa entry inh inactive.
COc1ccccc1NC(=O)N1CCN(c2cccc(C(F)(F)F)c2)CC1 was read as FMDV antiviral inconclusive, HCMV inh inactive, Marburg entry inh inactive and Lassa entry inh inactive.
CCOC(=O)c1cc(-c2ccc(C)cc2)n(CCC(=O)N2CCN(c3ccccn3)CC2)c1C was read as FMDV antiviral inconclusive, HCMV inh inactive, Marburg entry inh 21µM and Lassa entry inh 16µM.
For Fc1ccc([C@@H]2CCNC[C@H]2COc2ccc3c(c2)OCO3)cc1 the results were FMDV antiviral inconclusive, HCMV inh inconclusive, Marburg entry inh 16µM and Lassa entry inh inconclusive.
COc1cccc(C(c2nnnn2Cc2ccccc2)N2CCN(C(=O)c3ccco3)CC2)c1OC (stereo unspecified) was read as FMDV antiviral inactive, HCMV inh inactive, Marburg entry inh inactive and Lassa entry inh inactive.
Screening Cc1ccc(-c2cc(-c3ccccc3)cc(-c3ccccc3)[n+]2-c2ccccc2)cc1 returned FMDV antiviral 7.1µM and HCMV inh -99.
For C/C(=N\NC(=O)c1ccccc1NC(=O)c1ccc(Cl)cc1)c1ccncc1 the results were FMDV antiviral 3.2µM, HCMV inh inactive, Marburg entry inh inconclusive and Lassa entry inh inconclusive.
`COc1ccc(OC/C(O)=C(\C#N)c2nc3ccccc3[nH]2)cc1` gave FMDV antiviral inactive, HCMV inh inactive, Marburg entry inh inactive and Lassa entry inh inactive.
`Cc1ccc(O)c(NC(=O)CSc2n[nH]c(-c3ccccc3)n2)c1` gave FMDV antiviral inconclusive and HCMV inh -82.9.
`Cc1nc(Cl)c(C(=O)NC(=O)Nc2cccc(C(F)(F)F)c2)c(C)c1[N+](=O)[O-]` gave FMDV antiviral 22.4µM, HCMV inh inactive, Marburg entry inh inconclusive and Lassa entry inh inconclusive.
O=c1[nH]c2ccccc2n1C1CCN(C(c2cc3ccccc3o2)c2nnnn2Cc2ccccc2)CC1 (stereo unspecified) was read as FMDV antiviral inconclusive and HCMV inh -101.
Screening COC(=O)c1cc(=O)n(CCc2ccc(OC)c(OC)c2)c(=Nc2ccc(F)c(Cl)c2)s1 returned FMDV antiviral 28.2µM, HCMV inh inactive and Marburg entry inh inactive.
Screening COCCn1c(SCC(=O)NC2CCCCC2C)nnc1-c1ccncc1 (stereo unspecified) returned FMDV antiviral inactive, HCMV inh inactive, Marburg entry inh inactive and Lassa entry inh inactive.
Screening Cc1nc2ccccc2n1CC(O)COc1ccccc1Cl (stereo unspecified) returned FMDV antiviral inconclusive and HCMV inh -74.1.
`CC(=O)c1ccc(NC(=O)Cn2nc(C(F)(F)F)c3c2CCCC3)cc1` gave FMDV antiviral inactive, HCMV inh inactive, Marburg entry inh inactive and Lassa entry inh inactive.
`Cc1c(C=NCCOCc2ccccc2)cnn1C` gave FMDV antiviral inactive, HCMV inh inactive, Marburg entry inh inactive and Lassa entry inh inactive.
Screening CC(C)(C)N1C(=O)c2ccccc2NC(=O)N1Cc1ccc(Br)cc1 returned FMDV antiviral inactive, HCMV inh -64.9, Marburg entry inh inconclusive and Lassa entry inh inactive.
Screening CNC(=O)C1CC(=O)N(CCc2ccc(OC)c(OC)c2)C(=Nc2ccc(F)cc2)S1 (stereo unspecified) returned FMDV antiviral inactive, HCMV inh inactive, Marburg entry inh inactive and Lassa entry inh inactive.
Screening Cc1ccc(S(=O)(=O)N(C)c2ccc(OCC(=O)Nc3nc(-c4ccccc4)cs3)cc2)cc1 returned FMDV antiviral inactive, HCMV inh inactive, Marburg entry inh inconclusive and Lassa entry inh inconclusive.
`Cc1cc(C(=O)N/N=C\c2cc(C(C)(C)C)ccc2O)n[nH]1` gave FMDV antiviral inactive.
CC(Oc1ccc(F)cc1)C(=O)Nc1nc(-c2ccccn2)cs1 (stereo unspecified) was read as FMDV antiviral inconclusive, HCMV inh -90, Marburg entry inh inconclusive and Lassa entry inh inconclusive.
Screening C/C(=N/NC(=O)c1ccncc1)c1ccccc1 returned FMDV antiviral inactive, HCMV inh inactive, Marburg entry inh inconclusive and Lassa entry inh inactive.
Cc1ccc(NC(=O)c2ccc(S(=O)(=O)N3CCC(C)CC3)cc2)nc1 was read as FMDV antiviral inactive, HCMV inh -64, Marburg entry inh inactive and Lassa entry inh inactive.
For CCOC(=O)CCN1C(=O)[C@H]2[C@H]3[C@H](O)[C@H](O)C/C(=N\NC(=O)OCc4ccc(OC)cc4)[C@H]3CC[C@H]2C1=O the results were Marburg entry inh inactive.
Screening CCN(CC)CCCNC(=S)N1CCN(c2nc(-c3ccc(F)cc3)cs2)CC1 returned FMDV antiviral inconclusive, HCMV inh -96.7, Marburg entry inh 10µM and Lassa entry inh inconclusive.

Screening results as filed in PubChem BioAssay.
